Hits are enriched below; roughly 4.2% of the tested compounds scored in any of these assays.
VDR inhibitor: blocks the human vitamin D receptor; VDR-SRC2-3 peptide fluorescence polarization, 2 h; Potency, µM, actives largely listed as inhibitors; actives 0.93% (n = 400,000); P11473
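Compounds are added to VDR with labelled SRC2-3 coactivator peptide and held 2 h at room temperature. Inhibition of the VDR–peptide interaction is then read as a change in fluorescence polarization.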
PLK1 PBD block: blocks phosphopeptide binding to human PLK1 polo-box domain; Plk1 PBD binding of FITC phosphopeptide, fluorescence polarization; actives 2.8% (n = 360,000); P53350; Potency, µM, actives largely listed as inhibitors; AID 720504; note: series mostly up to about 57 µM; nearly all actives have a fitted effect of over 65% in size
Sfp inh: blocks B. subtilis Sfp PPTase activity. Q9F4F7. Biochemical Sfp PPTase activity, qHTS. Potency, µM, hits mostly inhibitors. actives 3.5% (n = 310,000);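 note: the enzyme is Sfp with the accession as filed and its product quenches rhodamine fluorescence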
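Reaction rates are the 30-min fluorescence difference (ex 525, em 598 nm) in wells containing 15 nM Sfp, 5 uM rhodamine-CoA and 12.5 uM BHQ-2-YbbR at pH 7.6 with 10 mM MgCl2.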
12-LOX inh: blocks human arachidonate 12S-lipoxygenase; purified 12hLO, xylenol orange hydroperoxide absorbance; AID 1671190; actives 1.1% (n = 580,000); Potency, µM (doses to about 108 µM), hits mostly inhibitors
Target sequence (P18054 whole entry, looked up): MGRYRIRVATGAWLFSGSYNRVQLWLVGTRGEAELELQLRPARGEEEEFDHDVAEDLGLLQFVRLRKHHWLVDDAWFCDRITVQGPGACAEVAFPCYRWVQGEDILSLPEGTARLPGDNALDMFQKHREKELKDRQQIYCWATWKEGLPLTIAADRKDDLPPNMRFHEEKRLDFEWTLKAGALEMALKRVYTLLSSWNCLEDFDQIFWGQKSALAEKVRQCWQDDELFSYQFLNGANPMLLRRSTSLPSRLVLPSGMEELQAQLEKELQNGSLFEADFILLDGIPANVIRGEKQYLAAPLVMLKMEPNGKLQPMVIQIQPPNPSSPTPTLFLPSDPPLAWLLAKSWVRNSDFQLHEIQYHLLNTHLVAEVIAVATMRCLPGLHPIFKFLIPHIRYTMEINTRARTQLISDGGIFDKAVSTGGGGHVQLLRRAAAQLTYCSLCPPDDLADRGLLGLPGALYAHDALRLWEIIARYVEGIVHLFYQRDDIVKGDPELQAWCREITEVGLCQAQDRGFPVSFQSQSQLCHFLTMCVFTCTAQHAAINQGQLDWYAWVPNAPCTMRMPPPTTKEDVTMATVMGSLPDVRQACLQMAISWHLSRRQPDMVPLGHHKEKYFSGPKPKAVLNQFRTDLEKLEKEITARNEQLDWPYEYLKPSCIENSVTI
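Purified human 12hLO at 150 nM in 25 mM Hepes, 0.01% Triton X-100, pH 7.0, preincubated 15 min at room temperature with compound. Reaction started with 40 uM arachidonic acid, 30 min at room temperature. Hydroperoxide measured by Fe-xylenol orange, 573/405 nm absorbance ratio.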
Each line names hits and unclear results; the compound was inactive in the other large screens; ! = not active in a repeat. Calls come from the whole dose curve; as a rule, active = well fitted curve in the direction sought with a large enough effect; inconclusive = small, poorly fitted or top-dose-only effect, or another doubt; inactive = no such curve, though single readings can be large; an effect the other way counts as inactive or inconclusive.

CCOC(=O)N1CCN(Cc2c(O)ccc3ccccc23)CC1	VDR inhibitor inconclusive, PLK1 PBD block 10.6µM
COc1ccc(C=C(C#N)C(=O)c2ccccc2)cc1	PLK1 PBD block 6.7µM (no result: VDR inhibitor, Sfp inh)
Cc1oc(C)c2c(=O)cc(-c3ccc4c(c3)OCO4)cc(OC(=O)c3ccccc3Cl)c12	12-LOX inh inconclusive (no result: PLK1 PBD block, Sfp inh)
CC(C)CN1CCC(O)(c2csc(CN3CCN(c4ccccn4)CC3)n2)CC1	none (no result: VDR inhibitor, PLK1 PBD block, Sfp inh)
Cc1cccc(NC(=O)c2ccc(C)c(S(=O)(=O)N3CCOCC3)c2)n1	12-LOX inh inconclusive (no result: Sfp inh)
O=C(Cn1c2ccccc2c(=O)c2ccccc21)Nc1cccc(F)c1	VDR inhibitor inconclusive, PLK1 PBD block 11µM
CCOC(=O)c1c(C)[nH]c(C)c1C(=O)COC(=O)CNC(=O)c1ccc(OCC)cc1	PLK1 PBD block 29.9µM, 12-LOX inh inconclusive
O=C(Nc1ccccc1)c1cc(-c2ccccc2Cl)no1	VDR inhibitor inconclusive, PLK1 PBD block 3.77µM
CC12CCC(C/C1=N\N=C1\NC(=O)/C(=C\c3cccc(Br)c3)S1)C2(C)C (configuration not stated)	PLK1 PBD block 29.9µM
O=C(/C=C/c1ccco1)c1ccc(NC(=O)C23CC4CC(CC(C4)C2)C3)cc1	VDR inhibitor inconclusive, Sfp inh 3.5µM, 12-LOX inh inconclusive
O=C(c1ccc(F)cc1F)N1CCN(c2cc(-c3ccc(F)cc3)[nH]n2)CC1	none (no result: VDR inhibitor, PLK1 PBD block, Sfp inh)
COc1ccc(NC(=O)C[C@@H]2C(=O)N(Cc3ccccc3)CC2(C)C)cc1	none (no result: VDR inhibitor, Sfp inh)
Cc1nc2c(Br)c3nc(C(F)(F)F)[nH]c3c(Br)c2[nH]1	none (no result: 12-LOX inh)
CC(C)(C(N)=O)c1ccccc1	none
CCCN(CC1CCOC1)C(=O)Nc1ccc(OC)c(F)c1 (configuration not stated)	none (no result: VDR inhibitor, PLK1 PBD block, Sfp inh)
C[C@H](CO)N1C[C@H](C)[C@@H](CN(C)C(=O)Nc2ccc(C(F)(F)F)cc2)Oc2c(cccc2N(C)C)C1=O	none (no result: Sfp inh)
Cc1ccccc1CN1CCC(N(C)Cc2ccccc2)CC1	12-LOX inh 0.56µM (no result: VDR inhibitor, PLK1 PBD block, Sfp inh)
O=C(O)CSCC(=O)Nc1ccccc1	none (no result: Sfp inh)
O=S(=O)(N/N=C/c1ccccc1F)c1ccccc1	VDR inhibitor inconclusive, PLK1 PBD block 15µM
O=C(CN1CCC(n2nnc3cc(F)ccc32)CC1)NCc1ccco1	Sfp inh 56.2µM
Clc1ccc(Cn2nc(-c3ccccc3)nc2-c2ccccc2)cc1	PLK1 PBD block 24µM
C#CCOCCOCCOCCNc1nc(N2CCN(C(=O)[C@H]([C@@H](C)CC)n3cc(CCC(=O)O)nn3)CC2)nc(N2CCN(C(=O)[C@H](C)n3cc(CCCN=C(N)N)nn3)CC2)n1	none
CC(=O)Nc1ccc(S(=O)(=O)Nc2nc3ccccc3nc2Nc2cccc(C)c2)cc1	none (no result: VDR inhibitor, PLK1 PBD block, Sfp inh)
Cc1cnc(C(=O)Nc2cccc3ncccc23)cn1	12-LOX inh inconclusive
Cc1ccc(C)c(NC(=O)c2ccc3c(c2)CCN3S(=O)(=O)c2ccccc2)c1	none (no result: PLK1 PBD block, Sfp inh)
O=C(CSc1ccccc1C(=O)O)NC1CCCCCC1	none
CC(C)CC(=O)n1sc(NC(=O)c2ccccc2)nc1=O	VDR inhibitor 44.7µM
CC(C)OC(=O)CC1C(=O)NCCN1C(=S)NC(=O)c1cccs1 (configuration not stated)	Sfp inh 56.2µM
NNC(=S)Nc1c(F)cc(F)cc1Br	Sfp inh 79.4µM, 12-LOX inh inconclusive
CCOC(=O)/C(=N\Nc1ccccc1)P(=O)(c1ccccc1)c1ccccc1	Sfp inh 20µM
CCNC(=O)COC(=O)c1cc(-c2ccco2)nc2ccccc12	VDR inhibitor inconclusive, PLK1 PBD block inconclusive, Sfp inh 16µM, 12-LOX inh 7.1µM
C#CCOCCOCCOCCNc1nc(N2CCN(C(=O)Cn3cc(CCCCN)nn3)CC2)nc(N2CCN(C(=O)[C@H](C)n3cc(CCCN=C(N)N)nn3)CC2)n1	none (no result: VDR inhibitor, PLK1 PBD block, 12-LOX inh)
O=C1/C(=C/c2ccncc2)SC(=S)N1Cc1ccccc1	VDR inhibitor 71µM, PLK1 PBD block inconclusive, Sfp inh inconclusive, 12-LOX inh inconclusive
N#Cc1ccc(OCCOc2cccc(C#N)c2)cc1	none (no result: VDR inhibitor, PLK1 PBD block, Sfp inh)
Cc1ccc(S(=O)(=O)NN(Cc2ccccc2)Cc2ccccc2)cc1	PLK1 PBD block inconclusive, 12-LOX inh 16µM (no result: VDR inhibitor, Sfp inh)
c1ccc(C2(c3ccccc3)CCCN(Cc3cscn3)C2)cc1	12-LOX inh 45µM (no result: VDR inhibitor, PLK1 PBD block, Sfp inh)
O=C(c1ccoc1)N1CCCCCC1CN1CCOCC1 (configuration not stated)	none (no result: VDR inhibitor, PLK1 PBD block, Sfp inh)
CCc1nnc(NS(=O)(=O)c2ccc(NC(=S)NC(=O)/C=C/c3ccccc3)cc2)s1	PLK1 PBD block inconclusive, 12-LOX inh 22µM
C/C(=N/NC(=O)COc1cc(C)ccc1C(C)C)C(=O)O	none
O=C1NCCCC2c3cc(O)c4ccccc4c3OC12N1CCCCC1 (configuration not stated)	Sfp inh 20µM (no result: VDR inhibitor, PLK1 PBD block)
N#Cc1c(/N=C/C=C/c2ccccc2)sc2c1CCCC2	VDR inhibitor inconclusive, PLK1 PBD block 9.47µM, Sfp inh 25.1µM, 12-LOX inh inconclusive
CCOC(=O)Cn1cc(/C=C/[N+](=O)[O-])c2ccccc21	VDR inhibitor inconclusive, PLK1 PBD block inconclusive, 12-LOX inh inconclusive
Cc1ccc(NC(=O)CC2Nc3cccc4cccc(c34)NC2=O)cc1 (configuration not stated)	12-LOX inh inconclusive (no result: PLK1 PBD block, Sfp inh)
CC1(C)CN(c2ccc(Br)cc2Br)C1=O	12-LOX inh inconclusive
CCOc1c(O)ccc(/C=C2\SC(=S)NC2=O)c1[N+](=O)[O-]	VDR inhibitor inconclusive, PLK1 PBD block 30µM, Sfp inh 11µM, 12-LOX inh inconclusive
Cc1ccc(C)c(N2CCN(C(=O)C3CCCN(Cc4nc(-c5cccc(Cl)c5)oc4C)C3)CC2)c1 (configuration not stated)	none (no result: PLK1 PBD block, Sfp inh)
OC1=C(O)c2nc3cc(F)ccc3nc21	PLK1 PBD block 21.2µM, Sfp inh 39.8µM
COC(=O)C(=C/C(C)=C/c1cccs1)C(=O)OC	PLK1 PBD block 19µM
O=C(C1CCCN(Cc2ccc(Cl)cc2)C1)N1CCCCC1 (configuration not stated)	12-LOX inh 0.63µM
O=C(CCSc1ccccc1Cl)NNC(=O)c1ccncc1	none (no result: Sfp inh)
C/C(=N\NC(=S)Nc1ccccc1C)c1cc2ccccc2o1	12-LOX inh 20µM
COc1cc(C)ccc1OCC(=O)Nc1ccc2c(c1)OCO2	none (no result: Sfp inh)
CC(=O)c1ccc(NS(=O)(=O)c2cccc(C(=O)Nc3ccccc3C(=O)O)c2)cc1	PLK1 PBD block inconclusive, 12-LOX inh 32µM
Cc1[nH]c(=S)c(C#N)c(C)c1CCC#N	PLK1 PBD block inconclusive, Sfp inh 18µM
COc1ccc(/C(C)=N/Nc2nncc3ccccc23)cc1	VDR inhibitor inconclusive, 12-LOX inh inconclusive
O=C(O/N=C1/CCSc2ccccc21)c1ccccc1	Sfp inh 79µM
CCN(CC(=O)Nc1c(F)cccc1F)C(=O)c1cc(S(=O)(=O)N(C)C)ccc1N1CCCC1	none (no result: Sfp inh)
CCN(CC)CCn1c(NCc2cccc(OC)c2)nc2ccccc21	12-LOX inh inconclusive
COc1ccc2c3c(n(C)c2c1)[C@H](CO)N(C(=O)Cc1ccccc1)CC31CCN(C(=O)Cc2ccccc2)CC1	none (no result: VDR inhibitor, PLK1 PBD block, Sfp inh)
CN1C[C@@H](NC(=O)CC(C)(C)CC(=O)O)C[C@H]1c1nc(-c2ccccn2)no1	none (no result: VDR inhibitor, PLK1 PBD block, Sfp inh)

Source: PubChem BioAssay
